Measured values taken from PubChem BioAssay AID1210 (NMMLSC, 2008).
Active and inactive are the calls of the source.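 How the source made its calls: active means blocks over 70% of labeled estradiol binding at 10 µM, or over a set limit at 100 nM; inactive means the rest.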

Molecular target: Estrogen receptor beta (Homo sapiens) (UniProt Q92731)
Experiment: displacement of fluorescent estrogen from ERbeta – cell-based, Cos7 ERbeta-GFP, flow cytometry, primary screen (AID 1210);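 further: 0% = DMSO vehicle wells and 100% = complete loss of labeled estradiol signal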
Settings: fluorescent estrogen binding, stronger effect = higher value
[1] = ligand binding inhibition, at 0.1 µM

Sequence of Estrogen receptor beta (Homo sapiens) (Q92731 whole entry, looked up): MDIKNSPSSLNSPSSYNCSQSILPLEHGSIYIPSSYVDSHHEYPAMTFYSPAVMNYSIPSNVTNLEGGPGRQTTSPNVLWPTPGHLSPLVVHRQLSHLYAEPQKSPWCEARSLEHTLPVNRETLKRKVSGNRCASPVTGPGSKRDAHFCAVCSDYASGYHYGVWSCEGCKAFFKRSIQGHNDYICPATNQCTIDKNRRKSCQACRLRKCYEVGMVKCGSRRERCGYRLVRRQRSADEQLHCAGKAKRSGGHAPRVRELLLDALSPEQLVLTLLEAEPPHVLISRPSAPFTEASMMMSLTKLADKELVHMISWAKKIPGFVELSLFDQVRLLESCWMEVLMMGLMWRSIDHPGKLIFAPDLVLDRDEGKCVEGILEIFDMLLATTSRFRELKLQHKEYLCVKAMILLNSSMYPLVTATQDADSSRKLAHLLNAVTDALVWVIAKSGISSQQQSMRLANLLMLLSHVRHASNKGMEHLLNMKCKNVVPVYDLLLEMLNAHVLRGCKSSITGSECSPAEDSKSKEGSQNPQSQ

| Compound | inhibition (at 10 µM) | inhibition [1] [%] |
| --- | --- | --- |
| CCCCn1c(=O)[nH]c2nc3cc(N)ccc3nc2c1=O | 31% (inactive) | 16 |
| N#CC1=C(N)OC2=C(CCC/C2=C/c2ccoc2)C1c1ccoc1 (stereo not given) | 20% (inactive) | 34 |
| O=c1oc2ccccc2cc1-c1ccc(O)cc1O | 42% (inactive) | 21 |
| CC(=O)c1ccc2c(c1)C1C=CCC1C(C(=O)O)N2 (stereo not given) | 19% (inactive) | 6 |
| COc1ccc(-c2ccc(-c3noc(-c4cccs4)n3)c(OC)n2)cc1 | 63% (inactive) | 20 |
| COc1cc2cc(C(c3nnnn3C3CCCC3)N3CCc4ccccc43)c(=O)[nH]c2cc1OC (stereo not given) | 37% (inactive) | 25 |
| Cc1cc(C)cc(OCC(=O)Nc2ccc(N3CCCC3)cc2)c1 | 71% (active) | 37 |
| O=c1c(C(c2ccc(O)cc2)c2c(O)nc3n(c2=O)CCS3)c(O)nc2n1CCS2 | 3% (inactive) | 7 |
| O=C(COC(=O)CN1C(=O)c2ccccc2C1=O)Nc1ncc(Cl)cc1Cl | 33% (inactive) | 16 |
| O=C1c2ccccc2NC(c2cccnc2)N1c1ccccc1F (stereo not given) | 63% (inactive) | 24 |
| NC(=O)c1c(NC(=O)c2cc3ccccc3o2)sc2c1CCC2 | 18% (inactive) | 54 |
| CCN1CCN(Cc2c(O)c(Cl)cc3c(C)cc(=O)oc23)CC1 | 31% (inactive) | 8 |
| O=S(=O)(NCc1csc(-c2cccnc2)n1)c1ccc(Cl)s1 | 31% (inactive) | 19 |
| COc1cc2c(cc1OC)C(Cc1ccc(O)cc1)N(C)CC2 (stereo not given) | 56% (inactive) | 6 |
| CSC1=N/C(=C\c2ccc(Br)o2)C(=O)S1 | 26% (inactive) | 43 |
| COc1cccc(NC(=O)CSc2nc3ccccc3c3nc4ccccc4n23)c1 | 31% (inactive) | 18 |
| C/C(N)=C(/C#N)C(=O)CSc1nnnn1-c1ccc(C)cc1 | 27% (inactive) | 57 |
| Oc1ccc(-c2[nH]nc(-c3ccccc3)c2-c2nc3ccccc3[nH]2)cc1 | 33% (inactive) | 21 |
| O=C(Cc1cn2ccsc2n1)OCc1nc2ccccc2s1 | 58% (inactive) | 24 |
| COc1ccc2[nH]c3nc(SCc4nnc(-c5ccc(C)cc5)o4)nnc3c2c1 | 49% (inactive) | 18 |
